Source: PubChem BioAssay
This is a sample that favours compounds with a hit; in the whole collection about 3.1% have one here.
ATG4B inhibitor: blocks human ATG4B protease cleavage of LC3 substrate; Q9Y4P1; ATG4B cleavage of LC3-PLA2, NBD-HPC fluorescence, 1 h; inhibition, % at 8.33 µM; hit rate 0.51% among 340,000; in the data active = inhibition above about 40%
Target sequence (Q9Y4P1 whole entry, looked up): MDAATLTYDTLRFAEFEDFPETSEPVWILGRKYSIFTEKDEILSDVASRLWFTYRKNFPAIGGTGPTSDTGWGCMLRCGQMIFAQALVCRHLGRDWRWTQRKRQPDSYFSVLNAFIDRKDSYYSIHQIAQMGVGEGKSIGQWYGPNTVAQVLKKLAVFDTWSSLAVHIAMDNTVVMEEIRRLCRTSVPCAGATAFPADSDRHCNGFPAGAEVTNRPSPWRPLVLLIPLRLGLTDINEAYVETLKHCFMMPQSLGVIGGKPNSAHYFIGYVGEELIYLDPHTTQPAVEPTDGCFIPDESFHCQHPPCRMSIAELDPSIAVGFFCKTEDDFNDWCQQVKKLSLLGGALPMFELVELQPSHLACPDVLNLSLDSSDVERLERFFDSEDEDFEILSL
MEKK2 WT-MEK5: raises or lowers MEK5 binding to wildtype human MEKK2 PB1 domain | Q9Y2U5 | bead flow cytometry, Alexa488-MEK5 binding to MEKK2 WT; actives lie on both sides | binding response (% of control), % at 10 µM | hit rate 1.1% among 290,000 | AID 1531; in the data active = binding response below about 67% or above about 130%; inconclusive = no clear call, values can overlap the other calls; inactive = in between
PREPL inh: inhibits the human prolyl oligopeptidase-like enzyme | Q4J6C6 | recombinant PREPL, fluorescence polarization activity-based probe | inhibition, % at 5.96 µM | hit rate 0.68% among 320,000; in the data active = inhibition above about 43%;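 note: 0% = enzyme with DMSO and 100% = wells lacking enzyme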
MEKK2mut PB1 HTS: signal of MEK5 binding to mutant human MEKK2 PB1 domain; hit rate 0.35% among 290,000; percent response, % at 10 µM; bead flow cytometry, Alexa488-MEK5 binding to MEKK2 mutant; AID 1530; in the data active = percent response above about 24%, passing the limit was not always enough
MEKK3 PB1 HTS: MEKK3-MEK5 PB1 interaction, increase or decrease | Q99759 | bead-based flow cytometry, Alexa488-MEK5 binding to MEKK3; actives lie on both sides; 0 = blocked by unlabeled MEK5, 100 = vehicle | binding response (% of control), % at 10 µM | hit rate 1.4% among 290,000;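 active = binding response more than 3 SD above or below the average of its plate-row segment, actives on both sides; inconclusive = wells at one plate position flagged as instrument error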;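 note: Alexa488 bead fluorescence after subtracting the streptavidin-only scavenger bead signal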
UBC13 inh: inhibitors of human UBC13 polyubiquitin chain formation | TR-FRET | hit rate 0.47% among 330,000 | inhibition, % at 20 µM; in the data active = inhibition above about 45%, passing the limit was not always enough; inconclusive = no clear call, values can overlap the other calls
Casp3 counter: caspase-3 inhibition (UBC13 counter-screen); shares compounds with UBC13 inh; Recombinant caspase-3, Caspase-Glo 3/7 luminescence, 60 min; inhibition, % at 20 µM; hit rate 4% among 1,400;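 active = mean inhibition across replicates above about 26%, limit read from the data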;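 note: plate controls were DMSO with caspase-3 for no effect and DMSO wells lacking enzyme for full effect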
Target sequence (P42574 whole entry, looked up): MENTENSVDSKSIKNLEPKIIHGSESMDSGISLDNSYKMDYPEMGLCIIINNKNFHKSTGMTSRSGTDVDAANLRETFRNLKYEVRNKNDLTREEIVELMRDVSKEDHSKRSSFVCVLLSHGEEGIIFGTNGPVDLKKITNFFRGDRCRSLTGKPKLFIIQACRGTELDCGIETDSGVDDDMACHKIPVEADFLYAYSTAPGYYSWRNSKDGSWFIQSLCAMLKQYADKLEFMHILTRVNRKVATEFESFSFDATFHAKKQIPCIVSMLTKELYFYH
UBC13 conf: human UBC13 polyubiquitin inhibition, confirmed; inhibition, % at 10 µM; AID 488859; UBC13 polyubiquitination, TR-FRET, biochemical; hit rate 68% among 1,400; shares compounds with UBC13 inh; in the data active = inhibition above about 45%; inconclusive = no clear call, values can overlap the other calls
Starred values were filed as active, the others as inactive; u = inconclusive; x = no result shown.

SMILES | ATG4B inhibitor | MEKK2 WT-MEK5 | PREPL inh | MEKK2mut PB1 HTS | MEKK3 PB1 HTS | UBC13 inh | Casp3 counter | UBC13 conf
Cc1ccc(C(=O)NCCCNCCCN(C)C)cn1 | -8.9 | 104.0 | -5.1 | 1.0 | 103.0 | 51.6* | -3.5 | 35.2
COc1ccc(/C=C/C(=O)Nc2c(C)nn(C)c2C)cc1COc1ccc(Cl)cc1Br | -2.6 | 83.0 | -7.6 | -14.0 | 77.0 | 60.1* | -1.9 | 63.2*
OCCNc1nc(Nc2cc(Cl)ccc2OC2CCCC2)nc(N2CCCC2)n1 | 7.6 | 109.0 | 4.7 | -1.0 | 103.0 | 52.1* | 1.5 | 36.7
COc1cc(/C=N\NC(=O)c2sc(N)nc2C)cc(OC)c1OC | -8.9 | 110.0 | 1.8 | 1.0 | 105.0 | 104.9* | 1.4 | 111.3*
O=C(Nc1cccc(C2=NCCN2)c1)Nc1cccc(C2=NCCN2)c1 | 5.9 | x | 4.9 | x | x | 97.1* | -3.8 | 103.8*
Cc1cc(SCC(=O)c2ccc(O)c(O)c2)nc2ccccc12 | -34.7 | 88.0 | 17.0 | -6.0 | 99.0 | -8.3 | x | x
O=C(O)C1(Nc2ccc(Br)cc2)CCCC1 | 6.9 | x | x | x | x | x | x | x
O=C(O)C(Cc1ccccc1)N1C(=O)c2cccc3cccc(c23)C1=O (stereo not given) | -0.9 | 93.0 | -6.5 | -7.0 | 94.0 | -9.4 | x | x
CCc1cc2c(=O)n(-c3ccccc3)c(=S)[nH]c2s1 | 0.2 | 97.0 | 0.6 | 3.0 | 96.0 | 47.8* | 1.6 | u
Cc1ccc(C(C(=O)NC2CCCCC2)N2CCC3(CC2)OCCO3)cc1 (stereo not given) | -10.5 | 109.0 | -6.2 | 3.0 | 110.0 | 2.2 | x | x
COc1cccc(-c2nnc3n2N=C(c2cc(OC)ccc2OC)CS3)c1 | -21.9 | 95.0 | -1.8 | -1.0 | 101.0 | 55.5* | -2.8 | 47.6*
C#CCOCCOCCOCCNc1nc(N2CCN(C(=O)[C@H]([C@@H](C)CC)n3cc([C@@H](N)CO)nn3)CC2)nc(N2CCN(C(=O)[C@H](Cc3ccc(O)cc3)n3cc([C@@H](N)CC(C)C)nn3)CC2)n1 | -14.1 | 116.0 | 24.7 | 3.0 | 75.0 | 9.1 | x | x
CCN(CC)CCNC(=O)c1cc2c(=O)n(CC)c3ccccc3c2s1 | 2.2 | 111.0 | -14.0 | 6.0 | 103.0 | 57.4* | -0.2 | 61.9*
COc1ccc(/C=C/c2cc(C(F)(F)F)[nH]c(=O)n2)cc1OC | 1.1 | 85.0 | -3.2 | -14.0 | 101.0 | -1.7 | x | x
CCOC(=O)c1c(C)c2c(n1C)CCC/C2=N\O | 10.6 | 105.0 | -1.1 | 4.0 | 105.0 | 78.6* | -2.0 | 93.8*
CCC1(CC)C(=O)C2=C3C1[C@H](C(=O)OC)C=C(C(=O)OC)C[C@H]3[C@H]1C(=O)NC(=O)[C@H]1[C@H]2C (stereo not given in full) | -0.2 | 101.0 | -1.6 | 1.0 | 105.0 | -3.9 | x | x
CC[C@H](CO)Nc1nc(Nc2cccc(Cl)c2)c2ncn(C(C)C)c2n1 | -17.8 | 83.0 | 15.4 | 2.0 | 106.0 | 76.7* | -1.9 | 66.6*
CCOC(=O)C1=C(COC(=O)c2ncc(Cl)c(Cl)c2Cl)NC(=O)NC1C (stereo not given) | 6.8 | x | -28.1 | x | x | 75.7* | -1.9 | 87.4*
COc1cc(C(=O)Nc2cccc(S(=O)(=O)N3CCCC3)c2)cc(OC)c1C | -3.6 | x | -12.7 | x | x | 75.0* | 0.3 | 69.9*
COc1cccc(CNC(=O)CCC(=O)N2CCOCC2)c1 | -6.7 | x | -1.6 | x | x | 10.5 | x | x
COc1cccc(-c2nc(CS(=O)(=O)CC(=O)NCCCN3CCOCC3)c(C)o2)c1 | -7.1 | 99.0 | 1.2 | 0.0 | 101.0 | 5.9 | x | x
COc1cc(/C=N/NC(=O)c2ccc(CSc3nncn3C)cc2)ccc1OCC(=O)N1CC(C)OC(C)C1 (stereo not given) | -2.2 | 94.0 | -4.3 | -2.0 | 106.0 | 4.5 | x | x
O=C1c2ccccc2C(=O)C2OC12 (stereo not given) | x | 103.0 | 2.4 | 7.0 | 104.0 | -58.3 | x | x
COc1ccc(NC2CCCN(C(=O)c3ccc4[nH]c(C)c(C)c4c3)C2)cc1OC (stereo not given) | 25.4 | 98.0 | 22.3 | -3.0 | 98.0 | -5.2 | x | x
CCC(C)(C)NC(=O)CN(C(=O)c1snc(C(N)=O)c1N)c1ccc2nc(C)sc2c1 | 4.1 | 96.0 | 11.1 | -4.0 | 98.0 | 73.6* | 1.7 | 83.0*
SMILES | ATG4B inhibitor | MEKK2 WT-MEK5 | PREPL inh | MEKK2mut PB1 HTS | MEKK3 PB1 HTS | UBC13 inh | Casp3 counter | UBC13 conf
O=C(CCCCCn1c(SCc2ccncc2)nc2ccccc2c1=O)NCc1ccco1 | 19.6 | 101.0 | 13.8 | 1.0 | 97.0 | 69.4* | -2.7 | 47.4*
O=C(CSc1nc2c(sc3ccccc32)c(=O)n1CCCN1CCCC1)NCC1CCCO1 (stereo not given) | -11.8 | 103.0 | 27.3 | 5.0 | 101.0 | -19.5 | x | x
Cc1c(C(=O)O)sc2nc(CSc3ncc(C(F)(F)F)cc3Cl)[nH]c(=O)c12 | -5.3 | 103.0 | 8.6 | 1.0 | 102.0 | 10.9 | x | x
O=C(Nc1ccccn1)c1cc(-c2ccc(Cl)s2)nc2ccccc12 | -5.3 | x | 4.9 | x | x | 47.3* | 1.3 | u
CCCC(C(=O)NC(C)(C)C)N(C(=O)c1snc(C(N)=O)c1N)c1ccc2c(c1)OCCO2 (stereo not given) | 15.4 | 87.0 | 0.0 | -7.0 | 91.0 | 65.0* | -2.8 | 85.5*
CCN(CC(=O)Nc1c(F)cccc1F)C(=O)CCCOc1ccccc1 | -6.5 | x | x | x | x | x | x | x
CC(C)(C)OC(=O)N1CCC(Cc2cc(-c3cccnc3)no2)(C(=O)O)CC1 | 0.5 | x | 1.1 | x | x | -9.1 | x | x
COc1ccc(COCC(O)CN2CCN(S(=O)(=O)c3c(F)cccc3F)CC2)cc1OC (stereo not given) | -6.3 | x | x | x | x | x | x | x
CC(=O)Nc1ccc(NC(=O)c2nc(S(=O)(=O)Cc3ccccc3)ncc2Cl)cc1 | 2.4 | 104.0 | -3.0 | 4.0 | 105.0 | 47.4* | -4.5 | 45.2*
COC(=O)c1c(-c2ccc(OC)cc2)oc2ccc(-c3cc(OC)c(OC)c(OC)c3)cc12 | -3.6 | 113.0 | 5.7 | 6.0 | 116.0 | 52.5* | -1.0 | u
O=c1[nH]nc(CNc2ccc(C(F)(F)F)cc2)c2ccccc12 | -4.0 | 103.0 | 6.9 | 0.0 | 109.0 | 3.5 | x | x
Oc1c(C(c2cccs2)N2CCN(c3cccc(Cl)c3)CC2)sc2ncnn12 (stereo not given) | -13.1 | 107.0 | 5.8 | 11.0 | 112.0 | 52.7* | -2.6 | 6.7
CN(C)CCCNC(=O)CC1C[C@H](C(=O)N2CCCCC2)[C@@]2(CCc3ccccc3)c3[nH]c4ccccc4c3CCN2C1=O (stereo not given in full) | 7.0 | x | 27.5 | x | x | 47.1* | 0.1 | 16.9
O=C(NCC1CCN(Cc2ccc(F)cc2)CC1)C1CCCN(c2ncnc3c2nc2n3CCCCC2)C1 (stereo not given) | 2.1 | 107.0 | 13.9 | 3.0 | 98.0 | 78.5* | -2.8 | 95.4*
